MCF10A rereplic = DNA re-replication induction in MCF 10a cells | MCF 10A DNA re-replication, Hoechst nuclear intensity, 48 h | Potency, µM (titrated, usually from 46.1 µM), for the others: top-dose activity, positive = re-replication, actives largely listed as activators | 2.9% of 350,000 active; also: potency is read from the fitted curve at half-maximal effect; % of control where 0% means no effect; nearly all actives have a fitted effect of over 50% in size
Giardia kill = kills Giardia lamblia; Giardia lamblia trophozoite viability; activity change, % at 7.66 µM, hits read low; 0.15% of 340,000 active; in the data active = activity change below about -80%; inconclusive = between about -30% and that limit;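 also: parasites exposed to compound for two days anaerobically before the ATP read; % is scaled to controls: 0 for no effect and ±100 for the full control effect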
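Anaerobic 48 hrs incubation at 37 deg C of 100 trophozoites/well with test compounds; ATPLite 1-Step luminescence, 15-30 min RT, reports cellular ATP as viability.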
KB-V1 MDR tox = KB-V1 MDR subline cytotoxicity; KB-V1 MDR cells viability, CellTiter-Glo, 72 h; Potency, µM (series often up to 46.1 µM), actives largely listed as cytotoxic; 3.4% of 400,000 active; AID 1347076; also: potency is read from the fitted curve at half-maximal effect; % is scaled to controls: 0 for no effect and ±100 for the full control effect; nearly all actives have a fitted effect of over 60% in size
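qHTS viability screen in drug-selected KB-V1 MDR cells: 72 h compound treatment at 37 degrees C, ATP luminescence end point.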
KB-3-1 tox = KB-3-1 parental cell cytotoxicity; Potency, µM (series often up to 46.1 µM), actives largely listed as cytotoxic; KB-3-1 viability, CellTiter-Glo ATP luminescence, 72 h; AID 1347075; 1.4% of 400,000 active; also: potency is read from the fitted curve at half-maximal effect; % is scaled to controls: 0 for no effect and ±100 for the full control effect; nearly all actives have a fitted effect of over 60% in size
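Cells are dispensed, compounds pinned in, plates held at 37 °C for 72 h, then CellTiter-Glo is added and luminescence read after 10 minutes. Cell line: parental KB-3-1 in phenol-red-free DMEM, 10% FBS.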
ASM inhibitor = blocks human secretory acid sphingomyelinase; 0.006% of 340,000 active; Potency, µM (titrated, usually from 57.5 µM), for inactives: at the top dose activity change, negative = inhibition, usual class: inhibitors; placental ASM, HMU-PC fluorogenic substrate, 60 min; also: potency is read from the fitted curve at half-maximal effect
Target sequence (P17405 47-631 limits assumed): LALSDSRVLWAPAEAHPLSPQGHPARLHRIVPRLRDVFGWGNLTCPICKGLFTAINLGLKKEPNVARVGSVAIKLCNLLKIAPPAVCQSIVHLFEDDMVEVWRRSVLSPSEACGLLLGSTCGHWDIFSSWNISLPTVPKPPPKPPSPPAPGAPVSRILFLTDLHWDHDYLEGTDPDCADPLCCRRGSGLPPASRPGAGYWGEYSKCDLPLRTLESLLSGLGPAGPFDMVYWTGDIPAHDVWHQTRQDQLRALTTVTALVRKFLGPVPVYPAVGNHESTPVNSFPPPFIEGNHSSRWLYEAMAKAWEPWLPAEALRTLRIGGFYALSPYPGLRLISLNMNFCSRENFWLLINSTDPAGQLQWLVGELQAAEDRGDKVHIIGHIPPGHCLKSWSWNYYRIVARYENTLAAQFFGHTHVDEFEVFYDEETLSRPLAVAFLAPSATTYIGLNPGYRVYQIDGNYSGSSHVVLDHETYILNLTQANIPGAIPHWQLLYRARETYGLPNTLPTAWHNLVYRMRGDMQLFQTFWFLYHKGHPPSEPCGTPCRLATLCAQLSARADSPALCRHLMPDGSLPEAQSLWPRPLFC
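Steps: dispense placental human ASM, pin compound, wait 10 min at room temperature, add HMU-PC0 substrate at 9 uM final, incubate 60 min at 37 °C, add stop solution raising pH to 10, read fluorescence.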
SW480 rereplic = DNA re-replication induction in SW480 cells; SW480 DNA re-replication, Hoechst DNA content imaging, 48 h; Potency, µM (series often up to 46.1 µM), inactives show at the highest dose re-replication activation, most hits filed as activators; 1.8% of 340,000 active; AID 624297; also: potency is read from the fitted curve at half-maximal effect; % of control where 0% means no effect; nearly all actives have a fitted effect of over 55% in size
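Cells (250 per well) received 23 nL compound or DMSO by pin tool and were kept 48 hr at 37 C, 5% CO2. Nuclei were then stained with Hoechst for 40 min and scanned for DNA content.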
Starred values were filed as active, the others as inactive. The list is not random: actives were taken first. Their share in the collection is about 6.9%. Unless noted, calls follow the shape of the dose curve; as a rule, active = well fitted curve in the direction sought with a large enough effect; inconclusive = small, poorly fitted or top-dose-only effect, or another doubt; inactive = no such curve, though single readings can be large; an effect the other way counts as inactive or inconclusive.

Screening CCOc1cccc(C(=O)Nc2cccc(-c3nnc(-c4ccc(C)cc4)o3)c2)c1 returned MCF10A rereplic 3.66µM*, Giardia kill -1.4, KB-V1 MDR tox inconclusive, KB-3-1 tox 13µM*, ASM inhibitor 2.2% and SW480 rereplic 0.7%.
Screening Cc1ccc(-n2ncc3c(=O)n(CC(=O)NCc4ccco4)cnc32)cc1 returned MCF10A rereplic inconclusive, Giardia kill 20.3, KB-V1 MDR tox inconclusive, KB-3-1 tox inconclusive, ASM inhibitor 3.9% and SW480 rereplic inconclusive.
Screening COc1cc(OC)cc(C(=O)Nc2sc3c(c2C(N)=O)CCC3)c1 returned MCF10A rereplic 0.581µM*, Giardia kill 30.4, KB-V1 MDR tox inactive, KB-3-1 tox inactive, ASM inhibitor inactive and SW480 rereplic inconclusive.
`Nc1ccc[n+](CC(=O)c2ccc(F)cc2)c1` gave KB-V1 MDR tox inactive and KB-3-1 tox inconclusive.
For O=C(Nc1cnn(Cc2ccc(Cl)cc2Cl)c1)c1noc2c1CCc1ccccc1-2 the results were KB-V1 MDR tox inactive and KB-3-1 tox inactive.
`CCOC(=O)Cc1c(C)nc2c(-c3ccc(Cl)cc3)c(C(F)(F)F)nn2c1C` gave KB-V1 MDR tox inactive and KB-3-1 tox inactive.
Cc1cccc(-c2nc(CN3CCCC(C(=O)NC4CCCC4)C3)c(C)o2)c1 (centres undefined) was read as MCF10A rereplic inconclusive, Giardia kill 31.9, KB-V1 MDR tox 9.2µM*, KB-3-1 tox inactive, ASM inhibitor -0.3% and SW480 rereplic inconclusive.
For N#C/C(=C\c1cccs1)C(=O)c1ccccc1Cl the results were MCF10A rereplic 5.8µM*, Giardia kill 15.6, KB-V1 MDR tox inactive, KB-3-1 tox inactive, ASM inhibitor -2.5% and SW480 rereplic inconclusive.
Cn1c(/C(C#N)=C(\O)c2cc(Cl)sc2Cl)nc2ccccc21 was read as MCF10A rereplic 13.1%, Giardia kill 0.7, KB-V1 MDR tox inactive, KB-3-1 tox inactive, ASM inhibitor -0.1% and SW480 rereplic -14.5%.
CC(=O)Nc1cccc(C(=O)Nc2ccccc2N2CCOCC2)c1 was read as MCF10A rereplic inconclusive, Giardia kill 1.9, KB-V1 MDR tox 14.6µM*, KB-3-1 tox 16.4µM*, ASM inhibitor 2.8% and SW480 rereplic inconclusive.
`Cn1nnnc1Sc1ncnc2scc(-c3ccc(C(F)(F)F)cc3)c12` gave MCF10A rereplic 2.06µM*, Giardia kill 5.8, KB-V1 MDR tox 18.4µM*, KB-3-1 tox inconclusive, ASM inhibitor -0.6% and SW480 rereplic 6.3%.
Screening O=Cc1ccc(Sc2nnc(-c3ccccc3)o2)c([N+](=O)[O-])c1 returned MCF10A rereplic 2.91µM*, Giardia kill -8.7, KB-V1 MDR tox inconclusive, KB-3-1 tox inconclusive, ASM inhibitor -3.7% and SW480 rereplic inconclusive.
O=C(CSc1nc(-c2cccs2)cc(C(F)(F)F)n1)Nc1ccccc1Cl was read as KB-V1 MDR tox inactive and KB-3-1 tox inactive.
`CC1(C)CCCN(C(=O)N2c3ccccc3Sc3ccccc32)C1` gave MCF10A rereplic 12.6µM*, Giardia kill 4.5, KB-V1 MDR tox inactive, KB-3-1 tox inactive, ASM inhibitor -15.6% and SW480 rereplic 15.2%.
For Cc1nn(C)cc1C(=O)Nc1cc(Oc2ccc(Cl)cc2)cc([N+](=O)[O-])c1 the results were MCF10A rereplic 97.4%, Giardia kill 10.1, KB-V1 MDR tox inconclusive, KB-3-1 tox 20.6µM*, ASM inhibitor -3.4% and SW480 rereplic 21.9%.
Screening O=C(Nc1ccc(Cc2ccncc2)cc1)C1CC1 returned MCF10A rereplic inconclusive, Giardia kill 5.6, KB-V1 MDR tox inconclusive, KB-3-1 tox inactive, ASM inhibitor 2.7% and SW480 rereplic 9.5%.
Screening Cc1ccc(CN2CCC[C@]3(N[C@H](c4ccc(C(F)(F)F)cc4)[C@@H]4C(=O)N(Cc5ccccc5)C(=O)[C@@H]43)C2=O)cc1 returned KB-V1 MDR tox inactive and KB-3-1 tox inconclusive.
Screening COCCn1c(C)cc(C(=O)COC(=O)c2[nH]c(C)c(C(C)=O)c2C)c1C returned MCF10A rereplic 0.4%, Giardia kill 7.0, KB-V1 MDR tox 4.11µM*, KB-3-1 tox inconclusive, ASM inhibitor -2.6% and SW480 rereplic -10.2%.
Screening CCOC(=O)c1c(NC(=O)Cc2cccs2)sc(C(=O)NC2CCCC2)c1C returned MCF10A rereplic 24.9%, Giardia kill 14.1, KB-V1 MDR tox inactive, KB-3-1 tox inactive, ASM inhibitor -1.8% and SW480 rereplic -9.0%.
O=C(N/N=C/c1c[nH]c2ccccc12)c1ccc2c(c1)OCCO2 was read as MCF10A rereplic 16.4µM*, Giardia kill -24.6, KB-V1 MDR tox inconclusive, KB-3-1 tox inactive, ASM inhibitor 1.4% and SW480 rereplic inconclusive.
For C=C(C)[C@@H]1C2=CC(C(=O)OC)=C(C[C@@H](C(=C)C)[C@H]3O[C@H]3C3=C[C@H]1OC3=O)O2 the results were Giardia kill -11.4.
`Cc1ccc(NC(=O)C(=O)NCC(c2cccnc2)N2CCN(Cc3ccccc3)CC2)cc1Cl` (centres undefined) gave KB-V1 MDR tox inactive and KB-3-1 tox inactive.
`COc1cccc(NC(=O)Cn2c(=O)n(CCC(=O)NC3CCN(Cc4ccccc4)CC3)c(=O)c3ccccc32)c1` gave MCF10A rereplic 2.7%, Giardia kill -4.9, KB-V1 MDR tox inactive, KB-3-1 tox inactive, ASM inhibitor 0.2% and SW480 rereplic -34.6%.
`O=C(Nc1cccc([N+](=O)[O-])c1)c1cc(S(=O)(=O)N2CCOCC2)cs1` gave MCF10A rereplic 3.8%, Giardia kill 12.5, ASM inhibitor -1.8% and SW480 rereplic 8.1%.
Screening COc1ccc(C2/C=C\CN(S(=O)(=O)c3ccc(C)cc3)C(Cc3ccccc3)C(=O)N2Cc2ccc(F)cc2)cc1 (centres undefined) returned Giardia kill -5.8.
CCc1cc2c(=O)c(-c3ccc4c(c3)OCCO4)coc2c(CN2CCCCC2C)c1O (centres undefined) was read as MCF10A rereplic inconclusive, Giardia kill -19.4, KB-V1 MDR tox inactive, KB-3-1 tox inconclusive, ASM inhibitor 149.7% and SW480 rereplic inconclusive.
`COc1cccc(-c2cnc3c(NC=O)cc(-c4ccc(S(C)(=O)=O)cc4)cn23)c1` gave KB-V1 MDR tox inconclusive and KB-3-1 tox inactive.
Screening COc1ccc2sc(-c3ccc(SC)cc3)c(C#CC(C)(C)O)c2c1 returned MCF10A rereplic inconclusive, Giardia kill 2.4, KB-V1 MDR tox inactive, KB-3-1 tox inconclusive, ASM inhibitor 110.3% and SW480 rereplic -2.5%.
Screening COc1ccc(/C=N/NC(=O)CCn2cnc(-c3ccccc3)c2-c2ccccc2)cc1OC returned MCF10A rereplic 8.2µM*, Giardia kill -20.9, KB-V1 MDR tox inconclusive, KB-3-1 tox 6.51µM*, ASM inhibitor -3.9% and SW480 rereplic 20.6µM*.
